Results filed as inconclusive are left out. The source made the active and inactive calls. Calls follow the shape of the dose curve; as a rule, active = well fitted curve in the direction sought with a large enough effect in the repeat runs; inconclusive = weak or mixed curves; inactive = no such curve, though single readings can be large; an effect the other way counts as inactive or inconclusive.
Tests used:
[1] = qHTS RealTime-Glo MT Cell Viability Assay in HepG2 cells - 24 hour (AID 1224867); also: nearly all actives have a fitted effect of over 50% in size
How it was run: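 Viability was tracked continuously by NanoLuc luminescence from prosubstrate reduced by living HepG2 cells, at successive time points over 40 h of compound exposure. Cells with reagent were preincubated 5 h at 37 °C before compound addition.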

[2] = qHTS RealTime-Glo MT Cell Viability Assay in HEK293 cells - 32 hour (AID 1224868); also: top concentration of the series differs between compounds; nearly all actives have a fitted effect of over 50% in size
How it was run: (§1)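 Viability tracked continuously by luminescence as live cells reduce a prosubstrate for NanoLuc; HEK293 cells preincubated 5 h, compound-treated at 37 C, and read at 0, 8, 16, 24, 32 and 40 h.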

[3] = A CellTox Green Cytotoxicity Assay to monitor cytotoxicity in HEK293 cells - 0 hour (AID 1224869); also: nearly all actives have a fitted effect of over 50% in size
How it was run: (§2)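 Cells (HEK293, 600/well) and dye reagent are dispensed together. After 5 h at 37 C, 23 nL compound is pinned in. Plates stay at 37 C for 40 h with fluorescence read at 0h, 8h, 16h, 24h, 32h and 40h.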

[4] = qHTS RealTime-Glo MT Cell Viability Assay in HepG2 cells - 40 hour (AID 1224870); also: nearly all actives have a fitted effect of over 50% in size
How it was run: (§3)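 Real-time viability: cells seeded at 600 per well together with NanoLuc and cell-permeant prosubstrate, compounds added after 5 h incubation. Luminescence tracked at 0, 8, 16, 24, 32 and 40 h of exposure.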

[5] = qHTS RealTime-Glo MT Cell Viability Assay in HEK293 cells - 16 hour (AID 1224872)
How it was run: as §1

[6] = qHTS RealTime-Glo MT Cell Viability Assay in HEK293 cells - 40 hour (AID 1224874); conditions: RealTime-Glo luminescence, stronger effect = lower value; also: nearly all actives have a fitted effect of over 50% in size
How it was run: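 Real-time viability in HEK293: signal arises when living cells convert a prosubstrate for NanoLuc in the medium, so luminescence tracks viable cell number. Compound (23 nL, DMSO) added 5 h post-seeding; kinetic reads at 0–40 h, 37 C.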

[7] = A CellTox Green Cytotoxicity Assay to monitor cytotoxicity in HEK293 cells - 24 hour (AID 1224875); also: series mostly up to about 77 µM; nearly all actives have a fitted effect of over 45% in size
How it was run: as §2

[8] = A CellTox Green Cytotoxicity Assay to monitor cytotoxicity in HepG2 cells - 16 hour (AID 1224876); also: nearly all actives have a fitted effect of over 45% in size; also: potency is read from the fitted curve at half-maximal effect
How it was run: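 Cells and non-lytic dye reagent are dispensed together (600 HepG2 cells/well) and incubated 5 h before DMSO compound transfer. Kinetic fluorescence is then recorded in the same wells during 40 h at 37 C.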

[9] = qHTS RealTime-Glo MT Cell Viability Assay in HepG2 cells - 8 hour (AID 1224873); also: nearly all actives have a fitted effect of over 55% in size
How it was run: as §3

[10] = A CellTox Green Cytotoxicity Assay to monitor cytotoxicity in HEK293 cells - 40 hour (AID 1224871); also: nearly all actives have a fitted effect of over 45% in size
How it was run: as §2
% is scaled to controls: 0 for no effect and ±100 for the full control effect.

CCCC(=O)CC
inactive: outcome [1] | outcome [2] | outcome [3] | outcome [4] | outcome [5] | max response [6] 11.6% | Potency [7] | Potency [8]

CC(=O)Nc1ccc(S(=O)(=O)Nc2cc(C)on2)cc1
inactive: outcome [1] | outcome [2] | outcome [3] | outcome [4] | outcome [5] | outcome [9] | max response [6] 0.358% | Potency [7] | Potency [8]

Cc1cccc(N)n1
inactive: outcome [1] | outcome [2] | outcome [3] | outcome [4] | outcome [5] | outcome [9] | Potency [7] | Potency [8]

Cc1cc(O)c(Cl)cc1C
inactive: outcome [1] | outcome [2] | outcome [3] | outcome [4] | outcome [5] | outcome [9] | Potency [7]
active: Potency [8] 49 µM

COCCCOc1cc(C[C@@H](C[C@H](N)[C@@H](O)C[C@H](C(=O)NCC(C)(C)C(N)=O)C(C)C)C(C)C)ccc1OC
inactive: outcome [1] | outcome [2] | outcome [3] | outcome [4] | outcome [5] | outcome [9] | max response [6] 2.37% | Potency [7] | Potency [8]

Cc1ccc(S(=O)(=O)NC(=O)NN2CC3CCCC3C2)cc1 (stereo not drawn)
inactive: outcome [1] | outcome [2] | outcome [3] | outcome [4] | outcome [5] | outcome [9] | max response [6] 5.04% | Potency [7] | Potency [8]

CCCc1ccc(O)c(OC)c1
inactive: outcome [1] | outcome [2] | outcome [3] | outcome [4] | outcome [5] | outcome [9] | max response [6] 6.36% | Potency [7] | Potency [8]

NCC1CCC(C(=O)Oc2ccc(CCC(=O)O)cc2)CC1 (stereo not drawn)
inactive: outcome [1] | outcome [2] | outcome [3] | outcome [4] | outcome [5] | outcome [9] | max response [6] 8.81% | Potency [7] | Potency [8]

C[C@@H]1CCC[C@H](C)N1CCCC(O)(c1ccccc1)c1ccccn1 (stereo partly drawn)
inactive: outcome [1] | outcome [2] | outcome [3] | outcome [4] | outcome [5] | outcome [9] | Potency [7] | Potency [8]

N=C(N)N
inactive: outcome [1] | outcome [2] | outcome [4] | Potency [10] | outcome [5] | max response [6] -0.588% | Potency [7] | Potency [8]

CCOC(=O)CC(C(C)=O)C(C)=O
inactive: outcome [1] | outcome [2] | outcome [3] | outcome [4] | outcome [5] | outcome [9] | max response [6] 0.909% | Potency [7] | Potency [8]

C=C(C)C(=O)OCCCC
inactive: outcome [1] | outcome [2] | outcome [3] | outcome [4] | outcome [5] | outcome [9] | max response [6] 11.4% | Potency [7] | Potency [8]

CCOC(=O)[C@H](CCc1ccccc1)N[C@H]1CS[C@H](c2cccs2)CN(CC(=O)O)C1=O
inactive: outcome [1] | outcome [2] | outcome [3] | outcome [4] | outcome [5] | max response [6] 0.833% | Potency [7] | Potency [8]

CCCC(=O)C(CC)Sc1ccoc1C (stereo not drawn)
inactive: outcome [1] | outcome [2] | outcome [3] | outcome [4] | outcome [5] | Potency [7] | Potency [8]

C=C(C)C(=O)OCCOC1CC2CC1C1C=CCC21 (stereo not drawn)
inactive: outcome [1] | outcome [2] | outcome [3] | outcome [4] | outcome [5] | outcome [9] | max response [6] 0.272% | Potency [7] | Potency [8]

O=Cc1ccc(C(=O)O)cc1
inactive: outcome [1] | outcome [3] | outcome [4] | Potency [10] | outcome [5] | outcome [9] | max response [6] 0.978% | Potency [7] | Potency [8]

OCCC(F)(F)C(F)(F)C(F)(F)C(F)(F)C(F)(F)C(F)(F)F
inactive: outcome [1] | outcome [2] | outcome [3] | outcome [4] | outcome [5] | outcome [9] | max response [6] -4.06% | Potency [7] | Potency [8]

C=CCON/C(CCC)=C1\C(=O)CC(C)(C)C(C(=O)OC)=C1O
inactive: outcome [1] | outcome [3] | outcome [4] | Potency [10] | outcome [5] | outcome [9] | max response [6] 3.04% | Potency [7]

C/C(Cl)=C/CCl
inactive: outcome [1] | outcome [3] | outcome [4] | Potency [10] | outcome [5] | outcome [9] | max response [6] 16% | Potency [7] | Potency [8]

CC(=O)Nc1ccc(OCCOCCOc2ccc(NC(C)=O)cc2)cc1
inactive: outcome [1] | outcome [2] | outcome [3] | outcome [4] | outcome [5] | outcome [9] | max response [6] -1.67% | Potency [7] | Potency [8]

CC(O)CCCCn1c(=O)c2c(ncn2C)n(C)c1=O (stereo not drawn)
inactive: outcome [1] | outcome [2] | outcome [3] | outcome [4] | outcome [5] | outcome [9] | max response [6] 0.953% | Potency [7] | Potency [8]

C[C@@H]1CC[C@@]2(OC1)O[C@H]1C[C@H]3[C@@H]4CC[C@H]5C[C@@H](O)CC[C@]5(C)[C@H]4CC(=O)[C@]3(C)[C@H]1[C@@H]2C
inactive: activity change, negative = cytotoxicity [1] -0.436% [at 6.97 µM] | activity change, negative = cytotoxic [2] -2.31% [at 6.97 µM] | cytotoxicity [3] -2.97% [at 6.97 µM] | activity change, negative = cytotoxic [4] -0.288% [at 6.97 µM] | activity change, negative = cytotoxicity [5] -0.344% [at 6.97 µM] | activity change [7] -2.49% [at 6.97 µM, stronger effect = higher value] | cytotoxicity increase [8] -10% [at 6.97 µM]

Cc1ccc2ccccc2n1
active: Potency [8] 0.138 µM
inactive: outcome [1] | outcome [2] | outcome [3] | outcome [4] | outcome [5] | outcome [9] | max response [6] 18.8% | Potency [7]

O=Cc1ccccc1S(=O)(=O)O
inactive: outcome [1] | outcome [3] | outcome [4] | Potency [10] | outcome [5] | outcome [9] | max response [6] 7.86% | Potency [7] | Potency [8]

CSC(=O)c1cccc2nnsc12
inactive: outcome [1] | outcome [3] | outcome [4] | Potency [10] | outcome [5] | outcome [9] | max response [6] -1.81% | Potency [7] | Potency [8]

CN1CCN(C(=O)C2CCCCC2)CC1
inactive: outcome [1] | outcome [2] | outcome [3] | outcome [4] | outcome [5] | outcome [9] | max response [6] 0.482% | Potency [7] | Potency [8]

— PubChem BioAssay (Tox21)
